Screening results as filed in PubChem BioAssay.
Compounds with a hit are over-represented: about 0.59% of the library has one in this group of screens.
LDHA block: inhibitors of human lactate dehydrogenase A; P00338; purified LDHA, NADH/diaphorase-resazurin fluorescence; hits give low values; activity change, % (values are at about 110 or 230 µM); 0.15% of 480,000 active; in the data active = activity change below about -30%; inconclusive = mostly about -25% to -30%
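Human LDH5 at 2 nM final in Tris HCl pH 7.4 with 0.06 mM NADH and 0.2 mM pyruvate, reacted 5 minutes at room temperature. Remaining NADH coupled via diaphorase/resazurin; resorufin fluorescence read at 0 and 20 minutes, normalized to enzyme-free and DMSO wells.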
IDH1 R132H inh: blocks human mutant IDH1 R132H enzyme; Potency, µM (series often up to 76.6 µM), hits mostly inhibitors; IDH1-R132H enzyme, NADPH consumption, diaphorase/resazurin fluorescence; 0.093% of 390,000 active; O75874; also: nearly all actives have a fitted effect of over 65% in size
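IDH1-R132H (0.5 ug/mL) preincubated 30 min with compound, then NADPH (0.016 mM) and alpha-KG (2 mM) added; 80 min at RT, pH 7.5. Remaining NADPH coupled via diaphorase/resazurin to fluorescence (540/590 nm); concentration-response curves normalized to no-enzyme control.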
PINK1 modulator: changes PINK1 expression | PINK1 immunofluorescence, high-content cytometry, 24 h | 0.2% of 410,000 active | Potency, µM (doses to about 76.6 µM), most hits filed as activators; active = well fitted activation curve with a large enough effect; inconclusive = small, poorly fitted or top-dose-only effect; cell line not stated here; also: nearly all actives have a fitted effect of over 65% in size
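Measures PINK1 amount and localization on or inside mitochondria by immunofluorescence. Stable cells get compounds at 5 concentrations for 24 hours before fixation and staining; CCCP controls included.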
Vif-A3G inh: inhibitors of Vif-APOBEC3G interaction; Q9HC16; HeLa A3G-eYFP + Vif (tagged APOBEC3G with the HIV-1 protein that degrades it), YFP fluorescence, overnight; Potency, µM (top dose mostly 46.1 µM), actives largely listed as inhibitors; 0.076% of 410,000 active; also: nearly all actives have a fitted effect of over 60% in size
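Read-out is eYFP fluorescence (Ex 488/Em 500-530) from Vif-expressing HeLa A3G-eYFP cells; more signal means A3G escaped Vif-mediated degradation. Cells plated overnight, compound pinned in, incubated overnight at 37 deg C.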
PTHR1 agonist: agonists of human PTHR1 parathyroid hormone receptor; Potency, µM (top dose mostly 115 µM), most hits filed as activators; 0.075% of 410,000 active; AID 743266; HEK293 GP2 PTHR1 cells, GloSensor cAMP luminescence, 1 h; also: nearly all actives have a fitted effect of over 55% in size
Target sequence (Q03431 whole entry, looked up): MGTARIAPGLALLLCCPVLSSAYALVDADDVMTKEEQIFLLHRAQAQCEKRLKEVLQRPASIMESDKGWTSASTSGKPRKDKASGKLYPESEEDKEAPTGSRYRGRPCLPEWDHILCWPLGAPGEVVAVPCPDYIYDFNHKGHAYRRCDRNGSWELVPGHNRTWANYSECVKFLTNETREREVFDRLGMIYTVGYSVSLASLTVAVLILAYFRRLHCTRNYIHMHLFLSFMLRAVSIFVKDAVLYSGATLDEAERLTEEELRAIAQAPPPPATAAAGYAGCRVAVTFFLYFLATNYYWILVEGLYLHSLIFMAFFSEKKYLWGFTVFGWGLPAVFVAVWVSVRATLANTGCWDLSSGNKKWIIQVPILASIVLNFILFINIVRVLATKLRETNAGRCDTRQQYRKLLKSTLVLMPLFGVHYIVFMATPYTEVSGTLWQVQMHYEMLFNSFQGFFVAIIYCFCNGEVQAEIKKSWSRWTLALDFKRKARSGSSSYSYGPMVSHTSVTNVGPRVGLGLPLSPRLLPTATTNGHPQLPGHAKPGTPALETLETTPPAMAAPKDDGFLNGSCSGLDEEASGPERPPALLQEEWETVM
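HEK-293-derived GP2 cells expressing PTHR1 and a GloSensor cAMP reporter, 3,000/well, plated overnight, given luciferin plus IBMX (each 0.5 mM as added) for 1 h at 37 °C, then compound for 1 h at 37 °C. Luminescence was read after 15 min at room temperature.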
Vif-APOBEC3F blk: blocks the Vif interaction with APOBEC3F | HeLa A3F-eYFP + Vif (tagged APOBEC3F with the HIV-1 protein that degrades it), YFP fluorescence increase | AID 602313 | 0.2% of 390,000 active | Potency, µM (titrated, usually from 46.1 µM); also: nearly all actives have a fitted effect of over 65% in size
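HeLa cells stably expressing Vif plus C-terminally eYFP-tagged A3F were seeded, incubated overnight at 37 deg C, dosed with compound, incubated overnight again at 37 deg C. Yellow fluorescence (Ex 488/Em 500-530) reported blocked Vif-mediated A3F-eYFP degradation.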
Resorufin autofl: counter-screen for mutant IDH1 inhibitors: fluorescence interference | shares compounds with IDH1 R132H inh | 750 tested, under 10 active | inhibition of signal, % at 51.2 µM | Resorufin detection reagent fluorescence interference, cell-free
WT IDH1 inh: selectivity of mutant IDH1 inhibitors: human wild-type IDH1; 9% of 750 active; WT IDH1 enzyme, NADPH diaphorase/resazurin fluorescence; AID 623995; Potency, µM (highest dose often 115 µM), most hits filed as inhibitors; shares compounds with IDH1 R132H inh; also: nearly all actives have a fitted effect of over 55% in size
mIDH1 confirm: mutant IDH1 (human) inhibition, confirmed; IDH1 R132H enzyme, NADPH diaphorase/resazurin fluorescence; Potency, µM (top dose mostly 76.6 µM), most hits filed as inhibitors; AID 624002; shares compounds with IDH1 R132H inh; 83% of 750 active; also: nearly all actives have a fitted effect of over 50% in size
A number is an active result; – = inactive; ? = inconclusive; · = not tested or not shown. Unless noted, calls follow the shape of the dose curve; as a rule, active = well fitted curve in the direction sought with a large enough effect; inconclusive = small, poorly fitted or top-dose-only effect, or another doubt; inactive = no such curve, though single readings can be large; an effect the other way counts as inactive or inconclusive.

SMILES | LDHA block | IDH1 R132H inh | PINK1 modulator | Vif-A3G inh | PTHR1 agonist | Vif-APOBEC3F blk | Resorufin autofl | WT IDH1 inh | mIDH1 confirm
CCCn1nc(C(=O)OCC(=O)N2CC(=O)Nc3ccccc32)c2ccccc2c1=O | – | · | · | · | · | · | · | · | ·
N#C/C(=C\c1ccccc1OCc1ccccc1F)C(=O)Nc1ccccc1C(F)(F)F | – | · | · | · | · | · | · | · | ·
Cc1ccc(-n2c(=S)sc3c(=O)n(-c4ccc(F)cc4)c(SCC(=O)O)nc32)cc1C | – | ? | – | – | – | – | – | – | 12.6µM
Cc1cc(NS(=O)(=O)c2ccc(NS(=O)(=O)c3ccc(CC(C)C)cc3)cc2)nc(C)n1 | – | 18µM | – | – | – | ? | – | – | 16µM
COc1cc2c3c(c1)C1(C(=O)N3C(C)(C)C=C2C)C(C#N)=C(N)Oc2cc(O)ccc21 (stereo not drawn) | – | 29.3µM | – | – | – | – | – | – | 15.8µM
COC(=O)c1ccc(C2c3c(-c4ccccc4O)n[nH]c3C(=O)N2Cc2ccncc2)cc1 (stereo not drawn) | – | – | – | – | – | – | · | · | ·
Cc1nn(-c2ccccc2)c(N2CCCC2)c1/C=N/NC(=O)c1cc(-c2ccccc2)nc2ccccc12 | – | – | – | – | – | – | · | · | ·
CN(C)CCC1CCN(C(=O)Nc2ccccc2C(F)(F)F)CC1 | – | · | · | · | · | · | · | · | ·
COc1ccc(C)cc1-n1c(-c2ccc(Cl)cc2)cc2c1CC(C)(C)CC2=O | – | ? | – | – | – | – | – | – | 14.1µM
CCC(=O)N(CCC1(c2ccccc2OC)CCOC(C(C)C)C1)Cc1ccco1 (stereo not drawn) | – | ? | – | – | – | – | – | – | 39.8µM
CCN(CC)C(=O)c1sc2c(c1C)c(=O)n(CCc1ccccc1)c(=O)n2Cc1cccc(Cl)c1 | – | 31.6µM | – | – | – | – | – | – | 11.2µM
O=C(NC1CCCCC1)C(c1ccco1)N(C(=O)c1csnn1)c1cccc(Cl)c1 (stereo not drawn) | – | ? | – | – | – | – | – | – | 28.2µM
C=CCc1c(C)nc(-c2ccccc2)nc1N/N=C/c1ccccc1 | – | – | – | – | – | ? | · | · | ·
Cc1cc(OCC(=O)Nc2ccc3c(c2)OCCO3)c2c(C)c(C)c(=O)oc2c1 | – | · | · | · | · | · | · | · | ·
COc1cc2cc(-c3ccc(O)cc3O)nc(C)c2cc1OC | – | ? | – | – | – | – | – | – | 28.2µM
Cc1ccc(-n2nnc(C(=O)Nc3nccs3)c2C(C)C)cc1 | – | · | · | · | · | · | · | · | ·
Cn1c(=O)c2nc(SCCC(=O)O)n(Cc3ccccc3)c2n(C)c1=O | – | · | · | · | · | · | · | · | ·
CCC(=O)N1CCN(c2cc3c(cc2F)c(=O)c(C(=O)O)cn3CC)CC1 | – | – | – | – | – | – | · | · | ·
O=C1c2[nH]nc(-c3ccccc3O)c2C(c2cccc(Cl)c2)N1Cc1cccnc1 (stereo not drawn) | – | ? | – | – | – | – | – | – | 28.2µM
CC(C)C(NC(=O)c1ccc(Cl)cc1Cl)C(=O)NCc1cnn(-c2ccccc2)c1 (stereo not drawn) | – | · | · | · | · | · | · | · | ·
O=C1c2[nH]nc(-c3ccccc3O)c2C(c2cccc(Br)c2)N1Cc1ccncc1 (stereo not drawn) | – | ? | – | ? | – | – | – | – | 25.1µM
